Measured values: PubChem BioAssay AID2242 (National Center for Advancing Translational Sciences (NCATS), 2010)
The whole screen tested about 200,000 compounds, of which about 720 (0.36%) were called active. About 8% were inconclusive and are not listed. Calls follow the shape of the dose curve; as a rule, active = well fitted activation curve with a large enough effect; inconclusive = small, poorly fitted or top-dose-only effect, or effect the other way, or another doubt; inactive = flat fitted curve, though single readings scatter. The list shows a part of the results.
Also: nearly all actives have a fitted effect of over 80% in size.
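For activity change, positive = activation in this document: 0% = no enzyme basal signal and 100% = uninhibited enzyme activity.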
Potency is read from the fitted curve at half-maximal effect.

The compounds below were run against Lysosomal alpha-glucosidase (Homo sapiens) (UniProt P10253) (assay: qHTS Assay for Activators of Human alpha-Glucosidase as a Potential Chaperone Treatment of Pompe Disease). Conditions: purified enzyme, 4-MU-alpha-glucoside fluorescence, 20 min; series mostly up to 76.9 µM; activity change, positive = activation: at the top concentration.
How it was run: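 Compounds titrated up to 77 uM against 4 nM enzyme and 400 uM methylumbelliferyl substrate at room temperature, 20 min, pH 5.0. Basic stop, then 4-methylumbelliferone fluorescence (365/440 nm) normalized to no-enzyme and enzyme controls; Hill-equation AC50.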
COc1ccc2nc(N3CCOCC3)cc(C)c2c1 was tested, and the Potency was 39.8 µM (active). CCOc1ccc(CN2CCN(Cc3[nH]c4ccc(OC)cc4c3C)CC2CCO)cc1 (stereo not given) was tested, and the “activity change, positive = activation” value was 4.1e-05% (inactive). For COC(=O)C1=C(C)NC2=C(C(=O)CC(C)(C)C2)C1c1ccccn1 (stereo not given), the Potency was 35.5 µM (active). With O=C(O)c1cc(-c2ccccc2)nc2nc(N3CCCCC3)sc12 the Potency was 28.2 µM (active). In the case of COCCn1c(=O)[nH]c2cc(C(=O)NCc3cccnc3)ccc2c1=O, the Potency is reported as 35.5 µM (active). In the case of CN(C(=O)NC(=O)C1=C(N2CCOCC2)/C(=C/c2ccccc2)CC1)S(C)(=O)=O, the Potency is reported as 39.8 µM (active). With COc1ccccc1NC(=O)CSc1nc2c(sc3ccccc32)c(=O)n1CCN(C)C the Potency was 35.5 µM (active). With N=c1oc2ccc3ccccc3c2cc1-c1nnc2n1CCCCC2 the Potency was 35.5 µM (active). O=c1c2ccccc2[nH]c2ccc(F)cc12 was tested, and the Potency was 31.6 µM (active). With CCN(CC)Cc1c(O)c(Cl)cc2c(C)cc(=O)oc12 the Potency was 35.5 µM (active). For COc1ccc(-c2cc(C(F)(F)F)n3nc(C(=O)NCCN4CCOCC4)cc3n2)cc1, the Potency was 44.7 µM (active). CCN1c2ccccc2-c2nc3ccccc3n2C1c1ccco1 (stereo not given) was tested, and the Potency was 35.5 µM (active). With CCCCN1C=C(C(=O)OC)C(c2ccccc2Cl)C(C(=O)OC)=C1 the Potency was 22.4 µM (active). For O=C(Oc1cc2oc(=O)c3c(c2cc1Cl)CCCC3)c1cccs1, the Potency was 31.6 µM (active). For CN(C)c1oc(-c2cccs2)nc1C#N, the Potency was 39.8 µM (active). For COc1ccc(-n2c(N)c(C(=O)NCC3CCCO3)c3nc4ccccc4nc32)c(OC)c1 (stereo not given), the Potency was 31.6 µM (active). With CCC(C)n1c(-c2ccco2)nc2nc3ccccc3nc21 (stereo not given) the Potency was 39.8 µM (active). In the case of CSc1nc2oc3c(c2c2nncn12)CC(C)(C)SC3, the Potency is reported as 39.8 µM (active). In the case of CN1CCc2c(sc3c2C(=O)NC(c2ccco2)N3)C1 (stereo not given), the Potency is reported as 31.6 µM (active). CC(C)(C)OC(=O)c1c(N)n(CCCN2CCCC2=O)c2nc3ccccc3nc12 was tested, and the Potency was 31.6 µM (active). With Cc1cc(NCCCCO)n2c(nc3ccccc32)c1C#N the Potency was 35.5 µM (active). With COC(=O)C1=CN(Cc2cccs2)C=C(C(=O)OC)C1c1cccc(Cl)c1 the Potency was 35.5 µM (active). Cc1cc(-n2c(=O)c(C#N)cc3c(=O)n4cccc(C)c4nc32)no1 was tested, and the Potency was 35.5 µM (active). With CCOC(=O)c1cc2c(=O)n3ccccc3nc2n(CC2CCCO2)c1=NC(C)=O (stereo not given) the Potency was 35.5 µM (active). In the case of CN(C)Cc1c(O)c(Cl)cc2c3c(c(=O)oc12)CCCC3, the Potency is reported as 35.5 µM (active). With CN(C)c1oc(/C=C/c2ccccc2)nc1C#N the Potency was 31.6 µM (active). COC(=O)CNC(=O)COC(=O)c1cc(Cl)cc(Cl)c1N was tested, and the Potency was 39.8 µM (active). In the case of Nc1ccc2nc(-c3ccccc3)sc2c1, the Potency is reported as 35.5 µM (active). For COCCN(CCOC)C(=O)c1cc2c(=O)n3ccccc3nc2s1, the Potency was 35.5 µM (active). For CCCc1cc(=O)oc2c(CN3CCN(C)CC3)c(O)c(Cl)cc12, the Potency was 35.5 µM (active). For CCCCc1cc(=O)oc2cc(O)ccc12, the Potency was 35.5 µM (active). Cc1c(O)ccc2c3c(c(=O)oc12)CCC(C)C3 (stereo not given) was tested, and the Potency was 35.5 µM (active). CN(C)Cc1c(O)ccc2c3c(c(=O)oc12)CCCCC3 was tested, and the Potency was 35.5 µM (active). In the case of COCCN1C=C(C(=O)OC)C(c2ccccc2C(F)(F)F)C(C(=O)OC)=C1, the Potency is reported as 35.5 µM (active). COCCn1c(N)c(C(=O)OCc2ccccc2)c2nc3ccccc3nc21 was tested, and the Potency was 31.6 µM (active). For CCOC(=O)c1c(N)n(CCOC(=O)c2cccs2)c2nc3ccccc3nc12, the Potency was 31.6 µM (active). CC1CN(c2oc(-c3cccs3)nc2C#N)CC(C)O1 (stereo not given) was tested, and the Potency was 35.5 µM (active). With CCc1cc(=O)oc2c(C)c(O)c(CN(C)C)cc12 the Potency was 35.5 µM (active). For Cc1ccc(S(=O)(=O)Nc2ccc(-c3nc4ccc(C)cc4s3)cc2)cc1, the Potency was 35.5 µM (active). CCc1c(C)c2cc(Cl)c(O)c(CN(C)C)c2oc1=O was tested, and the Potency was 31.6 µM (active). Nc1c(C(=O)NCCN2CCOCC2)c2nc3ccccc3nc2n1-c1ccccc1 was tested, and the Potency was 35.5 µM (active). CC(=O)/C=C(\C)Nc1ccc(-c2cnc(-c3ccccc3)o2)cc1 was tested, and the Potency was 39.8 µM (active). CC(=O)Oc1cc(OC(C)=O)c2c(C)cc(=O)oc2c1 was tested, and the Potency was 35.5 µM (active). With Cc1cc2c(C)cc(=O)oc2c2c1NCCC2 the Potency was 35.5 µM (active). For CCOC(=O)C1=CN(CC2CCCO2)C=C(C(=O)OCC)C1c1ccccc1C(F)(F)F (stereo not given), the Potency was 35.5 µM (active). In the case of Cc1cccc(N=c2oc3cc(O)ccc3cc2C(N)=O)c1, the Potency is reported as 35.5 µM (active). Cc1ccc(-c2cn3cccnc3n2)cc1NC(=O)c1ccc(Br)o1 was tested, and the Potency was 35.5 µM (active). CCOc1ccc2nc(N3CCOCC3)nc(C)c2c1 was tested, and the Potency was 39.8 µM (active). COC(=O)c1ccc2c(=O)n(CCCCCC(=O)O)c(=O)[nH]c2c1 was tested, and the Potency was 31.6 µM (active). For C=CCN(c1ccccc1)S(=O)(=O)c1cccc(C(=O)Oc2ccc3c(C)cc(=O)oc3c2)c1, the Potency was 35.5 µM (active). In the case of COc1ccccc1-c1cc(C(F)(F)F)c(C#N)c(=O)[nH]1, the Potency is reported as 39.8 µM (active). With CCCc1cc(=O)[nH]c(SCC(=O)c2cc(C)n(CCC)c2C)n1 the Potency was 39.8 µM (active). COCCn1cc(C(=O)N2CCN(C)CC2)c2c3ccccc3n(C)c2c1=O was tested, and the Potency was 35.5 µM (active). With Cn1c(C(=O)N2COCC2(C)C)cc2c(=O)n3ccccc3nc21 the Potency was 35.5 µM (active). CSCCC(NC(C)=O)C(=O)Oc1ccc2c3c(c(=O)oc2c1)CCCC3 (stereo not given) was tested, and the Potency was 35.5 µM (active). In the case of Cc1csc2ncc(C(=O)Nc3ccon3)c(=O)n12, the Potency is reported as 35.5 µM (active). For c1coc(-c2nc3nc4ccccc4nc3n2CC2CCCO2)c1 (stereo not given), the Potency was 25.1 µM (active). For O=C(c1cc2c(=O)n3ccccc3nc2s1)N1CCc2ccccc2C1, the Potency was 44.7 µM (active). In the case of Cc1cc(=O)oc2cc(NS(=O)(=O)c3ccc(F)cc3)ccc12, the Potency is reported as 35.5 µM (active). With O=C(O)CCn1cc(C2CC(c3ccccc3)=NN2c2ccccc2)c(-c2ccccc2)n1 (stereo not given) the Potency was 31.6 µM (active).
